Data published in paper PMC4336329 (PLoS ONE, 2015).
The whole screen tested about 310,000 compounds, of which about 14,000 (4.5%) showed an effect of 50% or more. Effects have a minus sign here. This excerpt belongs to a sample that is enriched for strong results.

These compounds were tested against human ether-à-go-go-related gene (hERG) potassium channel (human, UniProt Q12809) (assay: primary screen, population patch clamp on CHO cells stably expressing hERG; higher = less effect of the substance).
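Further: peak tail current of the secondary pulse compared with the same well before compound.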

Chain of human ether-à-go-go-related gene (hERG) potassium channel (Q12809 whole entry, looked up): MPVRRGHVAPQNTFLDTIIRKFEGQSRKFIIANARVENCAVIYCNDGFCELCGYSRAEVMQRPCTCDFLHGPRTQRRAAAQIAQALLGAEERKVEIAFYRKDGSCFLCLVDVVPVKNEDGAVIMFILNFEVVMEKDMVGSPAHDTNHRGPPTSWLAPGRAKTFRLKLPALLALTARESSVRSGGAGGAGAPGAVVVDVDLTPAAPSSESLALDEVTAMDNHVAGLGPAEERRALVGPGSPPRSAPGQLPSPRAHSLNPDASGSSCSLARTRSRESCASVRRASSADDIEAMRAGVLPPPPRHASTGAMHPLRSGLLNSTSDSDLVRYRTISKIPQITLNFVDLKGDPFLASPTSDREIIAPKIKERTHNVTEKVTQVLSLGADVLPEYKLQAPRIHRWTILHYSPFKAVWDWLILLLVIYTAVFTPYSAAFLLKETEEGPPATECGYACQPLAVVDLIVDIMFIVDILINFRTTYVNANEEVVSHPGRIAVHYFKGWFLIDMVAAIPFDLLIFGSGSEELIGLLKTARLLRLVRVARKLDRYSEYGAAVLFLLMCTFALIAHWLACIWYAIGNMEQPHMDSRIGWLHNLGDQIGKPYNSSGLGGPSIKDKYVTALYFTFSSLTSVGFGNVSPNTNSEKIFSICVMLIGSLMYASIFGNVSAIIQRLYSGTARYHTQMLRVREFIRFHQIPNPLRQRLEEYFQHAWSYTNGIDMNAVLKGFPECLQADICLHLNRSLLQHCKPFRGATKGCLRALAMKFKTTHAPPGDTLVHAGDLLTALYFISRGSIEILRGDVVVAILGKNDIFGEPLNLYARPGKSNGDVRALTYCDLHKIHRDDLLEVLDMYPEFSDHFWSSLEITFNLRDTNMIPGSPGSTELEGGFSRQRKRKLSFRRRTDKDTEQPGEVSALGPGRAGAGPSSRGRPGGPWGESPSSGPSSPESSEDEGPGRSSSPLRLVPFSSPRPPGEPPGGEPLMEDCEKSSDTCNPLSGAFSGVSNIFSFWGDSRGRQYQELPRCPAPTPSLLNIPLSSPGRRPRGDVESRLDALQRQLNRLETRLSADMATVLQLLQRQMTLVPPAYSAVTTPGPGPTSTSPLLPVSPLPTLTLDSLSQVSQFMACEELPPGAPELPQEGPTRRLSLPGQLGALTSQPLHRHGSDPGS

Row | Compound | hERG current change (%, negative = inhibition) at 10uM [%]
1 | Cc1ccc(C(=O)O/N=C(\c2ccccc2)c2cccnc2)cc1 | -18.7
2 | Cc1cc(C(=O)CSc2nn3c(=O)c(C(C)(C)C)nnc3s2)c(C)n1C | 9.61
3 | COc1ccccc1N1CCN(C2CCCN(Cc3ccc(Cl)cc3)C2)CC1 (stereo not shown) | -41.1
4 | NC(=O)c1ccc(-c2nnn(CC(=O)Nc3cccc(S(=O)(=O)N4CCCC4)c3)n2)cc1 | 4.54
5 | Cc1cccc(-c2nc(CN3CCN(Cc4cccc(F)c4)CC3)c(C)o2)c1 | -47
6 | O=C(COC(=O)CN1C(=O)C2CCCCC2C1=O)Nc1cc(S(=O)(=O)N2CCOCC2)ccc1Cl (stereo not shown) | -12.6
7 | O=C(Nc1ccc(-n2cccn2)cc1)C1CCN(Cc2ccccn2)CC1 | -16.7
8 | O=C(NCCN1CCOCC1)c1ccc2c(c1)N(Cc1ccc(F)cc1)C(=O)CS2 | 0.414
9 | COC(=O)C1CCN(C(=O)COC(=O)c2ccc(=O)n(Cc3ccccc3)n2)CC1 | -4.78
10 | Cc1ccc(NC(=O)N(CCCN2CCOCC2)Cc2cccs2)cc1C | -47.6
11 | CN1CCc2c(sc(N)c2C(N)=O)C1 | 6.59
12 | O=C(CSc1nnc(-c2ccco2)o1)Nc1c(F)cccc1F | -1.95
13 | CCOc1ccc(C2C(C#N)=C(N)N3C(=C2C#N)Sc2ccccc23)cc1 (stereo not shown) | 9.5
14 | Cc1sc2ncnc(NCC3CCCO3)c2c1C.Cl (stereo not shown) | -1.4
15 | CCN(Cc1ccc(NC(C)=O)cc1)CC1CCCN(CCc2cccc(OC)c2)C1 (stereo not shown) | -30.3
16 | Cc1cc(S(=O)(=O)NCc2ccco2)c(C)cc1Cl | 14.1
17 | Br.N=C1c2ccccc2CN1NC(=O)COc1ccc(Cl)cc1 | -50.4
18 | O=C1CN(C(=O)/C=C/c2cccc(Cl)c2)c2ccccc2N1 | -21.4
19 | COc1ccc(OC)c(N(CC(=O)Nc2ccc3c(c2)OCCO3)S(C)(=O)=O)c1 | 9.64
20 | OC(COc1cccc2ccccc12)CN1CCN(c2ccccc2)CC1 (stereo not shown) | -33.2
21 | O=C(Nc1c[nH]c(=O)[nH]c1=O)c1ccc([N+](=O)[O-])cc1 | 10

Row | Compound | hERG current change (%, negative = inhibition) at 10uM [%]
22 | O=C(O)C(=O)O.OC(CNCCc1ccc(C(F)(F)F)cc1)COC(c1ccccc1)c1ccccc1 (stereo not shown) | -34.7
23 | COc1ccc(S(=O)(=O)NCC2CCCN(Cc3cccnc3)C2)cc1 (stereo not shown) | -47.7
24 | Cc1noc(C)c1CSCC(=O)Nc1cc(C(F)(F)F)ccc1N1CCOCC1 | -37.9
25 | C=C(C)C1CC=C(C)/C(=N/NC(=O)COc2cccc3ccccc23)C1 (stereo not shown) | 10.9
26 | COc1ccc(N2CCN(C(CNC(=O)c3ccc4c(c3)OCO4)c3cccnc3)CC2)cc1 (stereo not shown) | -16.2
27 | COc1ccc(S(=O)(=O)NCC2CCCN(Cc3ccc(C)o3)C2)cc1 (stereo not shown) | -25.5
28 | CCOc1ccccc1N1C(=O)NC(=O)C(CCc2ccncc2)(CCc2ccncc2)C1=O | -29.6
29 | COc1ccc(C(c2nnnn2C2CCCCC2)N2CCN(c3ccccc3F)CC2)cc1 (stereo not shown) | 12.8
30 | Cc1cc(-c2cccs2)c2c(n1)sc1c(=O)[nH]c(=O)[nH]c12 | 5.3
31 | CC(C)COC(=O)N1CC(O)CC1C(=O)O (stereo not shown) | 25.3
32 | CC(=O)c1cccc(NC(=O)CN(C)Cc2ccc(OC(F)F)cc2)c1 | -55
33 | NC(=O)C1CCN(C2=C(NS(=O)(=O)c3ccccc3)C(=O)c3ccccc3C2=O)CC1 | -13.9
34 | O=C(NCCc1ccccc1)/C(=C\c1ccc([N+](=O)[O-])cc1)NC(=O)c1ccccc1 | -14.6
35 | Cc1ccc(C)c(NC(=O)c2cccc(Oc3ccc([N+](=O)[O-])cc3Cl)c2)c1 | -4.21
36 | Cc1ccc(N(CC(=O)NCc2ccc(F)cc2)C(=O)c2ccco2)cc1C | -10.8
37 | N#Cc1ccccc1NC(=S)NC(=O)c1cccnc1 | 13.7
38 | CC1(C)CC(NC(=S)NC(=O)c2cc(Br)ccc2Cl)CC(C)(C)N1 | -53.3
39 | O=C(Nc1ccccc1N1CCN(C(=O)c2ccc(Cl)cc2)CC1)c1ccc(Br)cc1 | -41.5
40 | Cc1c(C(=O)N2CCN(c3ccc(F)cc3)CC2)sc2ncnc(N3CCN(c4ccccn4)CC3)c12 | -65.1
41 | CC(=O)c1cccc(NC(=O)CSc2ccc(-c3ccccn3)nn2)c1 | -13.6
42 | CCOC(=O)N1CCN(c2c(N3CCN(c4cc(C)ccc4C)CC3)c(=O)c2=O)CC1 | -15.1

Row | Compound | hERG current change (%, negative = inhibition) at 10uM [%]
43 | O=C(CCN1CCN(Cc2ccccc2)CC1)NNC(=O)Cc1ccc(Cl)c(Cl)c1 | -74.7
44 | CC1(C)CC(=O)C(C(=O)c2ccccc2)C(=O)C1Cl (stereo not shown) | 3.06
45 | Cc1ccc(OCC(=O)NCCN2CCCC2)cc1.Cl | 2.48
46 | CCCOC(=O)c1ccc(NC(=O)/C=C/c2cccs2)cc1 | 0.453
47 | Cn1c(SCCCC(=O)c2ccc(Br)cc2)nnc1-c1ccncc1 | -70.2
48 | O=C(CN(CC(=O)N1CCOCC1)S(=O)(=O)c1ccc(Br)s1)N1CCOCC1 | 12.8
49 | O=C(CSc1ccc2ccccc2c1)NC1CCCc2ccccc21 (stereo not shown) | 8.2
50 | COc1ccc(CNCC(O)(c2ccc(F)cc2)c2ccc(F)cc2)cc1OC | -62.1
51 | Cc1ccc(S(=O)(=O)N(C)C)cc1NC(=O)COC(=O)CCC1CCCCC1 | 2.99
52 | COc1c([N+](=O)[O-])c(=O)oc2ccccc12 | 15.4
53 | Cl.O=C1CSC(c2cccc([N+](=O)[O-])c2)N1CCN1CCCCC1 (stereo not shown) | -21.4
54 | COc1ccccc1C(=O)NC(CCSC)C(=O)NCC(c1cccs1)N(C)C (stereo not shown) | 2.41
55 | CO/N=C/c1ccc(N2CCN(C(=O)c3ccc(Cl)cc3Cl)CC2)c([N+](=O)[O-])c1 | -53.1
56 | COc1ccc(N2CCN(C(=O)c3cccnc3)CC2)c([N+](=O)[O-])c1 | -70.8
57 | COc1ccc(Cl)cc1NC(=O)CN(C)C(=O)c1ccc(COc2ccccc2)cc1 | 13.5
58 | COc1ccccc1NC(=O)Cn1cnc2c1c(=O)n(C)c(=O)n2C | 17.9
59 | Cc1ccc(/C=C/C(=O)OCC(=O)NC(=O)NCc2ccco2)cc1 | 18.7
60 | COc1ccc(C(C)=O)cc1COC(=O)CCNS(=O)(=O)c1ccc(C)c(C)c1 | -38.3
61 | O=C(NCCCl)Nc1cccnc1Cl | 12.2
62 | CCOCCCNC(=O)C(c1ccc(OC)cc1)N(Cc1ccc2c(c1)OCO2)C(=O)CNC(C)=O (stereo not shown) | 15.3
63 | Cc1ccccc1Cn1cc(/C=N/n2cnnc2)c2ccccc21 | 14.8

Row | Compound | hERG current change (%, negative = inhibition) at 10uM [%]
64 | COC(=O)c1nn(-c2cccc(Cl)c2)ccc1=O | 6.98
65 | Cc1c(C(=O)NCc2ccco2)oc2ccccc12 | -6.97
66 | OCCC1CN(Cc2nc3c(s2)CCCC3)CCN1Cc1ccccc1 (stereo not shown) | -22.5
67 | CCOC(=O)N1CCN(C(=O)c2cc3c(s2)-c2ccc(Cl)cc2S(=O)(=O)C3)CC1 | -66.5
68 | O=C(CSC1=Nc2ccccc2C2=NC(c3ccccc3)C(=O)N12)NC1CCCCC1 (stereo not shown) | -20.1
69 | CCCn1c(CC)nc([N+](=O)[O-])c1S(=O)(=O)c1ccccc1 | -23.8
70 | O=C1CS/C(=N\N=C\c2ccccc2Cl)N1CC1CC1 | 12.3
71 | CN1CCN(C(c2ccc(Cl)cc2)c2cc(Cl)c3cccnc3c2O)CC1 (stereo not shown) | 7.12
72 | O=c1c2cc(NC(=S)NC3CCCC3)ccc2nc2n1CCCCC2 | -59.6
73 | O=C(c1ccc(CS(=O)Cc2ccc(Cl)cc2)o1)N1CCN(c2ccccn2)CC1 (stereo not shown) | -61.2
74 | COCCCNC(=O)CSc1nc2ccccc2c(=O)n1Cc1ccc2c(c1)OCO2 | 12.4
75 | CCc1cc(=O)oc2cc3occ(-c4ccc(OC)c(F)c4)c3cc12 | 2
76 | CCN(CC)CCn1c(NC(=O)c2ccc(C)cc2)nc2ccccc21 | -63.2
77 | O=C(c1ccccc1F)N1CCN(c2ccc([N+](=O)[O-])c(N3CCOCC3)c2)CC1 | 14.2
78 | CSc1ccc(CN(C)C(=O)CSCC(=O)Nc2ccc(C)cc2)cc1 | -73
79 | COc1ccnc(Oc2ccccc2)c1C(N)=O | 20.2
80 | Cc1nc2cc(C)c(C)cc2s1 | 15.7
81 | Cc1c(C(=O)Nc2ccc(OCc3ccccc3)cc2)cccc1[N+](=O)[O-] | -0.125
82 | Cc1ccc(CN2CCN(/N=C/C=C/c3ccccc3[N+](=O)[O-])CC2)cc1 | -21.1
